The values that follow come from article PMC13541613, “GHT-SELEX demonstrates unexpectedly high intrinsic sequence specificity and complex DNA binding of many human transcription factors”.

Experiment in all cases: HT-SELEX; 20 mM HEPES pH 7, 140 mM KCl, 5 mM NaCl, 1 mM K2HPO4, 2 mM MgSO4, 100 uM EGTA, ZnSO4, 0.1% Tween20; room temperature, 1 h; high values mean tight binding
What all share (conditions): protein: ivt; tags: eGFP (N-terminal); dsDNA, one strand shown

Assay [1] addresses ZNF721 full-length (Homo sapiens, UniProt Q8TF20-2 1-923). The procedure, abridged: (§1)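 A tagged transcription factor, either full-length or its DNA-binding-domain fragment, was made in HEK293 lysate or cell-free extract, immobilised on beads and incubated with a randomized 40-base DNA library for 1 h at room temperature in HEPES/KCl low-stringency buffer containing Tween20. Washed beads were heat-eluted, and the bound DNA was PCR-amplified over successive cycles and Illumina-sequenced at ~3 million 60 bp reads per sample. The binding signal is the relative k-mer count in selected reads, where a higher value means tighter binding.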

In assay [2] the target is ZNF721 DBD1 (Homo sapiens, UniProt Q8TF20-2 29-461). The procedure, abridged: as §1
Chain of ZNF721 DBD1 (Q8TF20 17-449): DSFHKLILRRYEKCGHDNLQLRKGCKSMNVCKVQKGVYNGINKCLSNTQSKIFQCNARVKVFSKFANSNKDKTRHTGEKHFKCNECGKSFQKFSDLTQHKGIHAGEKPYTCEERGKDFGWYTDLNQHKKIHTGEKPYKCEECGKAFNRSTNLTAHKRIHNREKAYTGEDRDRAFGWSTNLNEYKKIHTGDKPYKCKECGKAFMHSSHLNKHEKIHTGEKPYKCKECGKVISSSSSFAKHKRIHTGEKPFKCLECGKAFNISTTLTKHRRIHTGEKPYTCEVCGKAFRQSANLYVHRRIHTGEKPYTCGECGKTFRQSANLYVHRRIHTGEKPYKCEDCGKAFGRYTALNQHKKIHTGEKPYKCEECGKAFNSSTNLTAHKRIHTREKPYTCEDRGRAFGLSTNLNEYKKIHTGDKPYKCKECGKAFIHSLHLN
In assay [3] the target is ZNF721 DBD2 (Homo sapiens, UniProt Q8TF20-2 395-923). The procedure, abridged: as §1
Chain of ZNF721 DBD2 (Q8TF20 383-911): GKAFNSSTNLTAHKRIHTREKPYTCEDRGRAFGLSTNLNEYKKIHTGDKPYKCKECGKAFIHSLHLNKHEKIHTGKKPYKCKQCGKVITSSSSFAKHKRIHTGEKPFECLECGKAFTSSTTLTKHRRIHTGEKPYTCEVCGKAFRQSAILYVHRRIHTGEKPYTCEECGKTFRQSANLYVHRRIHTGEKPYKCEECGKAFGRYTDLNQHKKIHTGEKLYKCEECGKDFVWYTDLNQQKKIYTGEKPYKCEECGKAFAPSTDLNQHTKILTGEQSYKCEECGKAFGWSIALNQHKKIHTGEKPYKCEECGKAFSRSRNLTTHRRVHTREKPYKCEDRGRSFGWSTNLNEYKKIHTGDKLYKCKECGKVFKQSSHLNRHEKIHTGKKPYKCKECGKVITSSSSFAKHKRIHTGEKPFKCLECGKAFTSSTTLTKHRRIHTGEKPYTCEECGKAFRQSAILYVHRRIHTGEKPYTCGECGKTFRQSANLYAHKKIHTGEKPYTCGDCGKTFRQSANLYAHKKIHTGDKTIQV

Chain of ZNF721 full-length (Q8TF20 other isoform, or with tags, fused parts or gaps): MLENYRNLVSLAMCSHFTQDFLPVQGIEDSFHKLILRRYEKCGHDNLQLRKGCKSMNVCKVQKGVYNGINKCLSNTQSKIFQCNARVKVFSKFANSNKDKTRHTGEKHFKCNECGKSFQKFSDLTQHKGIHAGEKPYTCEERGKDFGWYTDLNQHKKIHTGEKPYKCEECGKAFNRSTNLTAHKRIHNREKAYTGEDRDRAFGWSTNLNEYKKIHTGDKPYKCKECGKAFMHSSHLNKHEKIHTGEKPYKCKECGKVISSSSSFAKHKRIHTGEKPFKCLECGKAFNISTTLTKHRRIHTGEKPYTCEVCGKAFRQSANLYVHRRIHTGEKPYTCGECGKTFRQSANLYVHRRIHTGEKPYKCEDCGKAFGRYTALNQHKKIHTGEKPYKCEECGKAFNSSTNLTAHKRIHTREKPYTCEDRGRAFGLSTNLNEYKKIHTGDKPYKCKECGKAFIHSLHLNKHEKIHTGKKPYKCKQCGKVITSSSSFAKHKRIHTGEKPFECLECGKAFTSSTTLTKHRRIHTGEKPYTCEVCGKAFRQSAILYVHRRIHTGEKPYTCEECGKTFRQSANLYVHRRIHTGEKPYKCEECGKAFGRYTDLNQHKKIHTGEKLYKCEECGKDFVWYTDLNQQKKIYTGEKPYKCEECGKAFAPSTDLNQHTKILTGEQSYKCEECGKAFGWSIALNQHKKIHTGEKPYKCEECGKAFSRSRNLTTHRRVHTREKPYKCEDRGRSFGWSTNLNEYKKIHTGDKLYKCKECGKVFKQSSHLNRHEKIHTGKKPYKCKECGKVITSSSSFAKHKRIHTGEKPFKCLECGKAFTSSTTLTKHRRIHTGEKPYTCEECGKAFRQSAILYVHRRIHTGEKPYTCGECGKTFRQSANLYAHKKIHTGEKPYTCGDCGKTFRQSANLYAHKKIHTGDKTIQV

Consider CCCACCCATC, for which the binding signal in assay [1] is 0.112 relative 10-mer count; in assay [2], 0.00514 relative 10-mer count; in assay [3], 0.00587 relative 10-mer count.

AGGATACACT: the binding signal in assay [1] is 0.17 relative 10-mer count; in assay [2], 0.0907 relative 10-mer count; in assay [3], 0.116 relative 10-mer count.

As for TAAAAAAGCA, the binding signal is 0.179 relative 10-mer count in assay [1], 0.00816 relative 10-mer count in assay [2] and 0.114 relative 10-mer count in assay [3].

CCCTCACCCC: the binding signal in assay [1] was determined as 0.193 relative 10-mer count; in assay [2], 0.00862 relative 10-mer count; in assay [3], 0.00276 relative 10-mer count.

Take CCCCCCCCTC: the binding signal came out at 0.167 relative 10-mer count in assay [1], 0.00619 relative 10-mer count in assay [2] and 0.00324 relative 10-mer count in assay [3].

AGGGGAGGGG: the binding signal turned out to be 0.13 relative 10-mer count in assay [1], 0.00665 relative 10-mer count in assay [2] and 0.00479 relative 10-mer count in assay [3].

For the sequence GAAAAAAAGC, the binding signal was 0.29 relative 10-mer count in assay [1], 0.0712 relative 10-mer count in assay [2] and 0.0678 relative 10-mer count in assay [3].

Regarding CCCACCCCAA, the binding signal worked out at 0.151 relative 10-mer count in assay [1], 0.00642 relative 10-mer count in assay [2] and 0.00575 relative 10-mer count in assay [3].

Regarding AAAAAAAAGA, the binding signal in assay [1] stood at 0.116 relative 10-mer count; in assay [2], 0.00757 relative 10-mer count; in assay [3] it was 0.0612 relative 10-mer count.

As for CCCACCCGCC, the binding signal amounted to 0.216 relative 10-mer count in assay [1], 0.00794 relative 10-mer count in assay [2] and 0.00539 relative 10-mer count in assay [3].

Regarding ACCGCCCACC, the binding signal in assay [1] is 0.152 relative 10-mer count; in assay [2], 0.005 relative 10-mer count; in assay [3], 0.00204 relative 10-mer count.

For ACACCACCCC, the results for the binding signal in assay [1], in assay [2] and in assay [3] were 0.128 relative 10-mer count, 0.00394 relative 10-mer count and 0.00276 relative 10-mer count, respectively.

In the case of ACCACCCGCC, the figures for the binding signal in assay [1], in assay [2] and in assay [3] were 0.125 relative 10-mer count, 0.00445 relative 10-mer count and 0.00312 relative 10-mer count, respectively.

As to GCCCACCCAC, the figures for the binding signal in assay [1], in assay [2] and in assay [3] were 0.168 relative 10-mer count, 0.0061 relative 10-mer count and 0.00983 relative 10-mer count, respectively.

For GCCCACCACC, the binding signal is 0.17 relative 10-mer count in assay [1], 0.00688 relative 10-mer count in assay [2] and 0.00336 relative 10-mer count in assay [3].

Turning to CTTTTTTTTA, the binding signal in assay [1] came to 0.14 relative 10-mer count; in assay [2] it was 0.0207 relative 10-mer count; in assay [3] it was 0.0588 relative 10-mer count.

AAAAAAGAAG: the results for the binding signal in assay [1], in assay [2] and in assay [3] were 0.101 relative 10-mer count, 0.0198 relative 10-mer count and 0.0207 relative 10-mer count, respectively.

Regarding GCCCCCCTCC, the values for the binding signal in assay [1], in assay [2] and in assay [3] were 0.128 relative 10-mer count, 0.00527 relative 10-mer count and 0.00264 relative 10-mer count, respectively.

As for AAAGAAGCGT, the binding signal worked out at 0.12 relative 10-mer count in assay [1], 0.0739 relative 10-mer count in assay [2] and 0.00348 relative 10-mer count in assay [3].

As to AAAAAAGCGC, the figures for the binding signal in assay [1], in assay [2] and in assay [3] were 0.115 relative 10-mer count, 0.0212 relative 10-mer count and 0.015 relative 10-mer count, respectively.

Consider CCCCCTCCTC, for which the figures for the binding signal in assay [1], in assay [2] and in assay [3] were 0.116 relative 10-mer count, 0.00459 relative 10-mer count and 0.00395 relative 10-mer count, respectively.

As to CCCCCCGCCC, the values for the binding signal in assay [1], in assay [2] and in assay [3] were 0.28 relative 10-mer count, 0.0116 relative 10-mer count and 0.00336 relative 10-mer count, respectively.

Take AGCGTATCCT: the values for the binding signal in assay [1], in assay [2] and in assay [3] were 0.146 relative 10-mer count, 0.0287 relative 10-mer count and 0.192 relative 10-mer count, respectively.

In the case of AACCACCCCC, the binding signal in assay [1] was found to be 0.106 relative 10-mer count; in assay [2], 0.00303 relative 10-mer count; in assay [3], 0.00276 relative 10-mer count.

GCCCCCCCCA: the results for the binding signal in assay [1], in assay [2] and in assay [3] were 0.107 relative 10-mer count, 0.00261 relative 10-mer count and 0.00348 relative 10-mer count, respectively.

As for AAAGCAGCAC, the values for the binding signal in assay [1], in assay [2] and in assay [3] were 0.125 relative 10-mer count, 0.00583 relative 10-mer count and 0.126 relative 10-mer count, respectively.

As to CCCCGCCTCC, the binding signal was 0.175 relative 10-mer count in assay [1], 0.00738 relative 10-mer count in assay [2] and 0.00216 relative 10-mer count in assay [3].

Consider GCCCCCTCCC, for which the binding signal in assay [1] is 0.134 relative 10-mer count; in assay [2], 0.00633 relative 10-mer count; in assay [3], 0.00384 relative 10-mer count.

CACTTCATAC: the binding signal in assay [1] was 0.747 relative 10-mer count; in assay [2], 1 relative 10-mer count; in assay [3], 0.00144 relative 10-mer count.

Regarding CCGCCCCGCC, the binding signal in assay [1] was determined as 0.156 relative 10-mer count; in assay [2] it was 0.00592 relative 10-mer count; in assay [3] it was 0.00216 relative 10-mer count.

CCCCCCCCGC: the binding signal was 0.151 relative 10-mer count in assay [1], 0.00399 relative 10-mer count in assay [2] and 0.0024 relative 10-mer count in assay [3].

With CCCCCTGCCC, the binding signal stood at 0.154 relative 10-mer count in assay [1], 0.00628 relative 10-mer count in assay [2] and 0.00192 relative 10-mer count in assay [3].

As to CCCACCCACA, the binding signal in assay [1] was 0.171 relative 10-mer count; in assay [2], 0.00688 relative 10-mer count; in assay [3] it was 0.00959 relative 10-mer count.

Take GGGCGGGGGA: the results for the binding signal in assay [1], in assay [2] and in assay [3] were 0.122 relative 10-mer count, 0.00482 relative 10-mer count and 0.00216 relative 10-mer count, respectively.

As to CCACACCACC, the binding signal in assay [1] is 0.135 relative 10-mer count; in assay [2], 0.0055 relative 10-mer count; in assay [3] it was 0.00623 relative 10-mer count.

On to AGCGTACCCT, for which the binding signal in assay [1] amounted to 0.204 relative 10-mer count; in assay [2] it was 0.0586 relative 10-mer count; in assay [3] it was 0.165 relative 10-mer count.

Consider GCCCCCCCAC, for which the results for the binding signal in assay [1], in assay [2] and in assay [3] were 0.112 relative 10-mer count, 0.0055 relative 10-mer count and 0.00803 relative 10-mer count, respectively.

In the case of CCCCCGACCC, the binding signal came out at 0.181 relative 10-mer count in assay [1], 0.00587 relative 10-mer count in assay [2] and 0.0018 relative 10-mer count in assay [3].

For CAAAAAAAGC, the binding signal in assay [1] was 0.202 relative 10-mer count; in assay [2], 0.0258 relative 10-mer count; in assay [3], 0.0675 relative 10-mer count.

As to AACAGGGTAT, the binding signal is 0.138 relative 10-mer count in assay [1], 0.00119 relative 10-mer count in assay [2] and 0.2 relative 10-mer count in assay [3].

On to CCCCCGCCCA, for which the figures for the binding signal in assay [1], in assay [2] and in assay [3] were 0.167 relative 10-mer count, 0.00638 relative 10-mer count and 0.00192 relative 10-mer count, respectively.

As to GCCACCCCCC, the binding signal in assay [1] is 0.138 relative 10-mer count; in assay [2], 0.00546 relative 10-mer count; in assay [3], 0.00348 relative 10-mer count.

Regarding CCACCCACCG, the binding signal amounted to 0.143 relative 10-mer count in assay [1], 0.00615 relative 10-mer count in assay [2] and 0.00731 relative 10-mer count in assay [3].

Regarding CCCAACCCCC, the binding signal in assay [1] is 0.208 relative 10-mer count; in assay [2], 0.00789 relative 10-mer count; in assay [3], 0.00168 relative 10-mer count.

Take ACCCCACACC: the binding signal is 0.14 relative 10-mer count in assay [1], 0.00436 relative 10-mer count in assay [2] and 0.00276 relative 10-mer count in assay [3].

With CCCTGCCCCC, the binding signal in assay [1] is 0.166 relative 10-mer count; in assay [2], 0.00642 relative 10-mer count; in assay [3], 0.00264 relative 10-mer count.

In the case of CGCTTCTTTC, the binding signal in assay [1] was determined as 0.12 relative 10-mer count; in assay [2], 0.081 relative 10-mer count; in assay [3], 0.0018 relative 10-mer count.

Turning to CCCCCATCCC, the binding signal in assay [1] is 0.173 relative 10-mer count; in assay [2] it was 0.00638 relative 10-mer count; in assay [3] it was 0.00384 relative 10-mer count.

For GGGTGGGGGA, the figures for the binding signal in assay [1], in assay [2] and in assay [3] were 0.208 relative 10-mer count, 0.00885 relative 10-mer count and 0.00443 relative 10-mer count, respectively.

As to CCCCCGCCCG, the binding signal was 0.109 relative 10-mer count in assay [1], 0.00372 relative 10-mer count in assay [2] and 0.00192 relative 10-mer count in assay [3].

Take CCCCCGCACC: the results for the binding signal in assay [1], in assay [2] and in assay [3] were 0.146 relative 10-mer count, 0.00527 relative 10-mer count and 0.00419 relative 10-mer count, respectively.

As to CGCCCCCCTC, the binding signal amounted to 0.116 relative 10-mer count in assay [1], 0.00422 relative 10-mer count in assay [2] and 0.00204 relative 10-mer count in assay [3].

Consider CCACCCTCAC, for which the binding signal in assay [1] turned out to be 0.103 relative 10-mer count; in assay [2], 0.00427 relative 10-mer count; in assay [3], 0.00791 relative 10-mer count.

As to CACCCACCCA, the binding signal in assay [1] is 0.192 relative 10-mer count; in assay [2], 0.00835 relative 10-mer count; in assay [3], 0.00503 relative 10-mer count.

AGCATACCCA: the values for the binding signal in assay [1], in assay [2] and in assay [3] were 0.391 relative 10-mer count, 0.0246 relative 10-mer count and 0.366 relative 10-mer count, respectively.

AGGGGTGGGG: the results for the binding signal in assay [1], in assay [2] and in assay [3] were 0.2 relative 10-mer count, 0.00968 relative 10-mer count and 0.00372 relative 10-mer count, respectively.

Take CCACCCACCA: the binding signal came out at 0.237 relative 10-mer count in assay [1], 0.00977 relative 10-mer count in assay [2] and 0.00791 relative 10-mer count in assay [3].

In the case of CCCAAAAAAA, the binding signal turned out to be 0.149 relative 10-mer count in assay [1], 0.0067 relative 10-mer count in assay [2] and 0.0681 relative 10-mer count in assay [3].

Consider CCCGCCGCCC, for which the results for the binding signal in assay [1], in assay [2] and in assay [3] were 0.194 relative 10-mer count, 0.00532 relative 10-mer count and 0.00192 relative 10-mer count, respectively.

Turning to GCTTCTTTCC, the binding signal is 0.103 relative 10-mer count in assay [1], 0.0866 relative 10-mer count in assay [2] and 0.00156 relative 10-mer count in assay [3].
